Source: PubChem
aSyn 5UTR inh = MLPCN primary screen, SNCA 5' untranslated region. alpha-synuclein 5'UTR reporter, inhibitor activity. inhibition, % (tested at 7.5 µM). 300,000 tested, 0.82% active; in the data active = inhibition above about 60%; inconclusive = no clear call, values can overlap the other calls;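 note: H4 neuroglioblastoma cells stably carrying SNCA 5'UTR luciferase fusion; 0% = DMSO wells and 100% = positive control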
Shn3 3UTR inh = reduction of Shn3 3'UTR firefly luciferase signal, primary screen, Schnurri-3 inhibitor project, cell-based, Clone20 osteoblasts, set 2; inhibition, % at 12.5 µM; Clone20 osteoblast Shn3 3'UTR firefly luciferase, 24 h; 360,000 tested, 0.52% active;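 active = mean inhibition of at least 75% with every replicate also reaching 75%; inconclusive = mean inhibition at least 75% but some replicate below; inactive = mean inhibition below 75%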;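 note: 0% = median of neutral control wells and 100% = pilot-screen positive control compound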
TRPM1 prom inh = inhibitors of MITF-dependent TRPM1 promoter reporter, primary screen, cell-based, SK-MEL-5, single point, luciferase; SK-MEL-5 TRPM1 promoter luciferase, 24 h; inhibition, % at 12.5 µM; 330,000 tested, 0.83% active; AID 488899, 2010;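 active = mean inhibition across replicates of 60% or more, whatever share of single replicates reaches that level; inconclusive = some that reach 60%, reason not given; inactive = mean inhibition across replicates below 60%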
PAX8 reporter = inhibitors of PAX8-driven TPO luciferase reporter, primary screen, RMG-I cells, single concentration; SteadyGlo, 24 h; inhibition, % at 12.6 µM; 360,000 tested, 1.2% active; AID 652154, 2013;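 active = mean replicate inhibition at least 60% with every replicate also reaching 60%; inconclusive = only one of the two criteria is met; inactive = mean below 60% and not all replicates reaching 60%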;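 note: luciferase light reporting Pax8 driven TPO promoter activity; plate controls were median of neutral control wells for no effect and mitoxantrone controls for full effect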
EBV LMP1 NFkB = EBV LMP1-driven NF-kappaB luciferase reporter inhibitors, primary screen, cell-based, luminescence, single point; LMP1-induced NF-kappaB luciferase reporter cells; inhibition, % at 12.5 µM; 350,000 tested, 0.69% active; in the data active = inhibition above about 41%; inconclusive = no clear call, values can overlap the other calls;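 note: 0% = neutral control wells and 100% = reference inhibitor control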
Active calls of the source: *; ? = inconclusive; . = no result shown. Hits are enriched below; roughly 2.1% of the tested compounds scored in any of these assays.

SMILES	aSyn 5UTR inh	Shn3 3UTR inh	TRPM1 prom inh	PAX8 reporter	EBV LMP1 NFkB
c1ccc(COc2ccc(OCCCN3CCCC3)cc2)cc1	?	-18	-3	67*	1
Cc1nn(Cc2noc(C(=O)NCC3CCCO3)n2)c(C)c1Br (stereo not drawn)	1	3	-2	-6	0
c1nc(NCc2ccc3c(c2)OCO3)c2cc(-c3ccoc3)ccc2n1	.	-3	-40	-29	49*
COc1ccc(NS(=O)(=O)c2ccc(N3CCOCC3)c(NC(=O)C(C)C)c2)cc1	-18	66	8	8	-3
COc1cc(C(=O)N/N=C(\c2ccccc2)c2ccccn2)cc(OC)c1OC	81*	89*	78*	72*	23
CCn1c2ccccc2c2cc(/C=N/n3c(-c4cc(C)[nH]n4)n[nH]c3=S)ccc21	2	5	12	25	87*
CCOc1cc(/C=N\NC(=O)c2ccc(NC(=O)CC)cc2)ccc1OC(=O)c1ccccc1	25	95*	51	.	-1
NC(CCc1ccccc1)c1csc(NC(=O)NCCc2ccccc2)n1 (stereo not drawn)	.	10	.	2	.
COc1ccc(NC(=O)CCN2C(=O)c3ccccc3C2=O)c(OC)c1	2	-1	-13	-1	36
COCCNc1ncnc2c1cnn2Cc1ccccc1Cl	4	7	2	-1	1
Cc1ccccc1/C(=N\S(=O)(=O)c1ccc(Br)cc1)Nc1ccccc1	.	-23	.	-1	2
COc1ccc([C@H]2CN(Cc3ccccc3)C(=O)[C@@H]2CC(=O)Nc2ccccc2)cc1	.	-26	.	4	5
Nc1nc(NC(=O)c2ccccc2)nn1-c1ccccc1	-71	-57	-12	-50	-6
COc1ccc(S(=O)(=O)N2CC(C(=O)O)Oc3ccc(CC(=O)O)cc32)cc1 (stereo not drawn)	8	8	1	17	1
CCCOc1ccc(-c2c(C(=O)N/N=C/c3ccccc3OCC)nnn2-c2nonc2N)cc1	-8	6	6	2	-2
Cc1ccc(C)c(NC(=S)NC(NC(=O)/C=C/c2ccccc2)C(Cl)(Cl)Cl)c1 (stereo not drawn)	-14	79	42	68*	13
CC[C@]12c3[nH]c4ccc(Cl)cc4c3CCN1C(=O)[C@@H](CC(=O)NC/C=C(\C)CCC=C(C)C)C[C@@H]2C(=O)N1CCN(C(=O)c2ccco2)CC1	.	15	16	82*	4
O=C(c1ccccc1)N1C[C@H]2[C@@H](c3ccccc31)[C@@H](CO)N2C(=O)Nc1ccccc1Cl	.	.	.	11	.
C#CCN(C[C@@H]1[C@@H](OC(=O)Nc2cccs2)[C@@H](OC(=O)Nc2cccs2)Cn2c(=O)ccc(=O)n21)S(=O)(=O)c1ccc(C)cc1	.	-12	.	113*	-38
CCCCSc1nc(C)cc(SCC(=O)N/N=C/c2cccc(OC)c2O)n1	81*	83	50	.	15
Cc1cc(C)nc(Sc2ccc([N+](=O)[O-])cc2[N+](=O)[O-])n1	-17	1	31	94*	-36
COc1ccc2c3c(n(C)c2c1)[C@H](CO)N(C(=O)Nc1ccc(F)cc1)CC31CCN(S(=O)(=O)c2cccc(C)c2)CC1	.	.	.	89*	.
COc1ccc2c(c1OC)C(=O)OC2C/C(=N\NC(N)=O)c1ccccc1 (stereo not drawn)	-31	-22	-24	-11	2
Cc1cc(NC(=O)CSc2nnc(-c3ccccc3C)n2C)no1	.	-8	-5	-5	2
C/C(=N\NC(=O)Cn1nc(C)c(Br)c1C)c1cccs1	37	-9	-1	0	-22
SMILES	aSyn 5UTR inh	Shn3 3UTR inh	TRPM1 prom inh	PAX8 reporter	EBV LMP1 NFkB
CCn1c(-c2csc(C(C)C)c2)n[nH]c1=S	10	-1	-16	0	21
COc1ccc(C(=O)c2cnc3cc4c(cc3c2C)OCO4)cc1	6	-4	-8	6	-10
CN(C)CCCNC(=O)C[C@H]1C[C@H](C(=O)N2CCCCC2)[C@@]2(CCc3ccccc3)c3[nH]c4ccc(Cl)cc4c3CCN2C1=O	.	7	105*	-5	2
CS(=O)(=O)Nc1ccc(C2=NN(S(C)(=O)=O)C(c3ccccc3)C2)cc1 (stereo not drawn)	-34	-9	-8	-6	66*
COc1ccc(NC(=O)c2ccc([N+](=O)[O-])o2)cc1	-320	9	28	76*	-29
Cc1cc(NC(=O)Cn2cc([N+](=O)[O-])cn2)n(Cc2ccc(F)cc2)n1	-2	-17	-8	2	-2
CCOC(=O)Nc1nc(-c2ccccc2)c(C(=O)c2ccc(Cl)cc2)s1	114*	18	27	.	9
CCCCCc1cc(=O)oc2c(C(CCN3CCCCC3)c3ccc(OC)cc3)c(OC)cc(OC)c12 (stereo not drawn)	31	31	92*	66*	-4
CN1CCc2c(sc(NC(=O)c3ccc4ccccc4c3)c2C(N)=O)C1	-108	-50	-111	.	-7
CC1=NN(c2nc(-c3ccc(C)cc3)cs2)C(=O)C1N=Nc1ccc2ccccc2c1 (stereo not drawn)	21	-1	12	.	-12
COc1ccc(C#Cc2ccc3c(c2)O[C@@H](CN(C)S(=O)(=O)c2ccccc2F)[C@@H](C)CN([C@@H](C)CO)S3(=O)=O)cc1	.	.	.	6	.
C[C@@H]1CN([C@H](C)CO)C(=O)c2cc(NC(=O)Cc3ccccc3)ccc2O[C@@H]1CN(C)Cc1ccncc1	.	.	.	4	.
CC(C)(C)c1cc(C(c2cccnc2)N2CCN(CCO)CC2)cc(C(C)(C)C)c1O (stereo not drawn)	-8	97*	79*	.	-4
N=C(N)c1ccc(O)cc1	12	-7	2	11	6
Fc1ccc(N2CCN(C(c3cccs3)c3nnnn3CCc3ccccc3)CC2)cc1 (stereo not drawn)	-1	36	13	.	9
CCn1c2ccccc2c2cc(Nc3cc(C)nc4ncnn34)ccc21	82*	14	59	96*	-1
O=[N+]([O-])c1c(Nc2ccccc2O)cc(Cl)c2nonc12	12	97*	106*	91*	79*
COCCNC(=O)/C(C#N)=C/c1ccccc1Br	-2	-12	2	-116	-5
C[C@@H]1CCCCO[C@H](CN(C)C(=O)Nc2ccc(F)cc2)[C@H](C)CN([C@H](C)CO)C(=O)c2cc(NC(=O)Nc3ccc(F)cc3)ccc2O1	.	.	.	-22	.
C[C@H]1CN([C@@H](C)CO)C(=O)Cc2cc(NC(=O)CCC(F)(F)F)ccc2O[C@H]1CN(C)Cc1ccc2c(c1)OCO2	.	.	.	63*	.
COCc1cc(C)nc(SCC(=O)Nc2nc(C)cs2)c1C#N	?	-39	-12	-33	12
C[C@@H]1CCCCO[C@@H](CN(C)Cc2ccc3c(c2)OCO3)[C@@H](C)CN([C@@H](C)CO)C(=O)c2cc(NC(=O)Nc3ccc(C(F)(F)F)cc3)ccc2O1	.	.	.	77*	.
CC(C)(C)[S@](=O)N1Cc2cc(C(=O)NCCc3ccncc3)nc(-c3cccc(-c4ccc(C#N)cc4)c3)c2[C@@H]1CCO	.	.	.	8	.
CCOC(=O)C/C(C)=N/NC(=O)COc1ccccc1C	-24	-2	5	34	8
O=C(CN1C(=O)C(c2ccccc2)Oc2cccnc21)NCc1ccccc1F (stereo not drawn)	11	-1	6	2	57*
COc1cccc(NC(=O)CSc2nc3c(sc4ccccc43)c(=O)n2CCCN2CCCC2)c1	-16	-39	98*	-6	-1
